Compound activity as filed in PubChem BioAssay.
In the library only some 3.2% were active in any assay of this set; here they are far more common.
ANO1 block = blocks the mouse calcium-activated chloride channel TMEM16A | normalized B-score (activity score, 25-100; higher = stronger inhibition) at 10 µM | AID 588511 | Q8BHY3 | HEK293 TMEM16A/YFP iodide influx fluorescence, ionomycin | 310,000 tested, 1.2% active;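 active means ratio plate-corrected score three or more library SD toward inhibition, starting fluorescence score within five deviations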;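 further: score derived from kinetic fluorescence span divided by baseline fluorescence per well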
CHT PAM = allosteric activators of human choline transporter CHT. Q9GZV3. CHT-expressing cells, membrane potential dye, choline EC20; hits give high values; LV-AA mutant CHT in HEK293 cells. B-score at 10 µM. 310,000 tested, 0.49% active. AID 488977;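 active means initial fluorescence not abnormally high and integrated response B-score, plate-corrected, over 3 SD above library mean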
Target sequence (Q9GZV3 whole entry, looked up): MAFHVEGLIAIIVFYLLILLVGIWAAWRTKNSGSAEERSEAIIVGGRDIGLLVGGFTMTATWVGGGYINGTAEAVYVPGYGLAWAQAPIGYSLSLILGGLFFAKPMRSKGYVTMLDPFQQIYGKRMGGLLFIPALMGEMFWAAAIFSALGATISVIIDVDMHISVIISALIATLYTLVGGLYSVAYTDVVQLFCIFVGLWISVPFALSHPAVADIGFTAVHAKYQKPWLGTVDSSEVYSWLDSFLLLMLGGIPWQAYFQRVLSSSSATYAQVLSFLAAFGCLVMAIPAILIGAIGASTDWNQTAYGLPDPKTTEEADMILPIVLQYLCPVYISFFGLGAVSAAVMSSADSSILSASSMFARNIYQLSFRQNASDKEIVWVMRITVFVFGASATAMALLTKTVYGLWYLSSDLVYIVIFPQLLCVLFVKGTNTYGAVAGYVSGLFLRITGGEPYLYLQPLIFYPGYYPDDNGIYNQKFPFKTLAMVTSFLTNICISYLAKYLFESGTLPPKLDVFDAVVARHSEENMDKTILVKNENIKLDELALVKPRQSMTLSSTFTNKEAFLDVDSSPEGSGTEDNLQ
CHT inh = inhibitors of human choline transporter CHT; Q9GZV3; CHT-expressing cells, membrane potential dye, choline response; hits give low values; B-score at 10 µM; 310,000 tested, 0.86% active; AID 488975;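 active means B-score over 3 SD under the library average, and starting fluorescence ratio not unusually high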;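 further: choline stimulus applied at its EC90 after an EC20 pre-addition; B-score computed on integrated fluorescence ratio after choline addition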
TMEM16A act = activators or potentiators of mouse TMEM16A chloride channel | Q8BHY3 | HEK293 TMEM16A/YFP-H148Q/I152L, iodide quench fluorescence; hits give low values | B-score at 10 µM | 340,000 tested, 0.3% active;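 active means fluorescence-ratio B-score plate-corrected deviation score at least 3 library SD below zero, with starting fluorescence score within 5 deviations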;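 further: channel opened by trigger with iodide after compound preincubation; score built on the fluorescence ratio of max minus min over baseline; more negative score means more quench and so TMEM16A activation or potentiation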
Kir21 inh = inhibitors of mouse Kir2.1 inward-rectifier potassium channel | HEK293-Kir2.1, FluxOR thallium flux fluorescence; hits give low values | B-score at 10 µM | 310,000 tested, 0.85% active | AID 1672;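 active means fluorescence ratio B-score at or below minus 3 SD of library scores, with starting-brightness B-score within 2 SD, cut at about -4.2 in these data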;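 further: channel flux triggered by added potassium and thallium sulfate stimulus; B-score of peak minus minimum fluorescence over baseline after thallium stimulus; more negative B-score means stronger Kir2.1 block with less thallium influx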
Rce1 inh = yeast Ras-converting enzyme inhibition; Q03530; yeast membranes, quenched prenylated peptide cleavage fluorescence; calls only; 290,000 tested, 0.27% active; AID 2563;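 active means fall in fluorescence gain of 50% or more versus controls, with final raw signal at or below 3038400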;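 further: plate controls were neutral control wells for no effect and wells lacking membranes for full effect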
Starred values were filed as active, the others as inactive; i = inactive; · = not tested or not shown; + = active, no number.

SMILES | ANO1 block | CHT PAM | CHT inh | TMEM16A act | Kir21 inh | Rce1 inh
COC(=O)/C(=C/c1cn(C)c2ccccc12)[N+](=O)[O-] | · | · | · | · | -5.3* | i
C/C(=N/OC(=O)c1ccc(Cl)cc1Cl)c1oc(C)nc1C | i | i | i | i | 0.02 | i
Cc1onc(-c2ccccc2)c1C(=O)NCc1ccco1 | i | i | i | -16* | 0.47 | i
NC(=O)[C@H]1CC2(CC(c3cccc(NC(=O)COc4ccc(Cl)cc4)c3)=NO2)CN1C(=O)C(c1ccccc1)c1ccccc1 (stereo partly drawn) | i | i | i | i | 1.3 | +
N#CC1(NC(=O)Cn2ncc(Cl)c(Cl)c2=O)CCCCC1 | i | i | i | i | 1.1 | ·
CC(NC(=O)Nc1ccc([N+](=O)[O-])cc1)C(c1cccs1)N1CCCC1 (stereo not drawn) | i | i | i | i | 0.41 | i
CCc1ccc(OCCCC(=O)Nc2ccc(S(=O)(=O)Nc3cc(C)nc(C)n3)cc2)cc1 | i | i | i | i | -0.75 | i
O=S(=O)(N1CCOCC1)n1c(Cc2ccccc2)nc2ccccc21 | i | i | i | i | -4.3* | i
COc1ccc(S(=O)(=O)N2CCSC2c2ccccc2)cc1 (stereo not drawn) | i | i | i | i | -3.1 | i
CCOC(=O)CCC(=O)NNC(=O)c1ccc(NC(=O)c2ccccc2)cc1 | i | i | i | -6.8* | 0.12 | i
CC(C)N(Cc1ccccc1)C(=S)NC1CCCCC1 | i | i | i | i | -5.4* | i
CCC(Sc1nc2cc(OC)c(OC)cc2c(=O)n1CCc1ccc(S(N)(=O)=O)cc1)C(=O)NCCOC (stereo not drawn) | i | i | i | -4.7* | 1.7 | i
CN(C)S(=O)(=O)NCC1CCCN(Cc2cc3ccccc3s2)C1 (stereo not drawn) | i | i | i | i | -1.2 | i
Cc1cc(OCC(=O)Nc2nccs2)c2c(C)cc(=O)oc2c1 | i | i | i | i | -0.3 | i
Cc1cc[n+](-c2[nH]c(=O)sc2/C=N/N=C(\[O-])c2ccccc2)cc1C | · | · | · | -5.6* | -7 | i
COc1ccc(Nc2ccnc(Nc3ccc(OC)cc3)n2)cc1 | i | i | i | i | -6.5* | i
N#CC(C(=O)NCCc1ccccc1)c1nc2ccccc2nc1N1CCOCC1 (stereo not drawn) | i | i | i | i | 0.88 | i
COC(=O)C1=C(C)N(Cc2ccccc2)C(=NCc2cccc(Cl)c2)N[C@H]1c1cccc(F)c1 | · | · | · | i | · | ·
CN1C(=O)/C(=C/c2cn(CC(=O)N3CCCCC3)c3ccccc23)NC1=S | i | i | i | -6.2* | 0.37 | i
CCn1nnnc1SCC(=O)Nc1nc(C)c(C)s1 | i | i | i | i | 0.1 | +
CCN1CCN(CCNC(=O)c2ccc(/C=C3\Sc4ccccc4N(Cc4ccccc4F)C3=O)cc2)CC1 | i | i | i | i | -4.7* | i
COCCCn1c(=S)[nH]c2ccc(N3CCOCC3)cc2c1=O | i | i | i | i | 0.09 | i
O=S(=O)(Nc1ccc2c(c1)OCCO2)c1ccc2oc3ccccc3c2c1 | 25* | i | i | i | -0.93 | i
CCc1cc(=O)oc2c3c(cc(OCC(=O)NCCCCCC(=O)O)c12)OC(C)(C)CC3 | i | i | i | i | -0.03 | +
O=c1c2cc(NC(=S)N3CCCCC3)ccc2nc2n1CCCCC2 | i | i | i | i | -0.17 | ·
SMILES | ANO1 block | CHT PAM | CHT inh | TMEM16A act | Kir21 inh | Rce1 inh
Cc1oc2ccc(OS(C)(=O)=O)cc2c1C(=O)OC(C)C | i | i | i | i | -1 | i
Cc1ccc(Cn2ncc3c(N4CCN(C5CCCC5)CC4)ncnc32)cc1 | i | i | i | i | -0.92 | i
c1ccc(-c2nnc3ccc(N4CCCC4)nn23)cc1 | i | i | i | i | -0.63 | i
O=C1C2CC=C(Cl)CC2C(=O)N1CCCCCCN1C(=O)C2CC=C(Cl)CC2C1=O (stereo not drawn) | i | i | i | i | -1.3 | i
CCCN(CCC)c1nc(C#N)nc(N(CCC)CCC)n1 | i | i | i | i | -0.91 | i
O=C(CCCOc1ccccc1)NNC(=O)c1ccncc1 | · | · | · | i | · | ·
CCCCCCCCn1c(=O)c(C(=O)OC)c(N)c2ccccc21 | 100* | i | i | i | -1.9 | i
CCCCn1nc(C(=O)N(C)C2CCCCC2)c2ccccc2c1=O | · | · | · | -30* | · | ·
COc1ccc(Cl)cc1S(=O)(=O)N1CCN=C1Cc1ccccc1 | i | i | i | i | -5.1* | i
CCOC(=O)Cc1c(C)nc2c(-c3ccc(Cl)cc3)c(C)nn2c1C | i | i | i | -4.8* | 0.41 | ·
Cc1ccc(S(=O)(=O)NCc2c(Cl)cccc2Oc2ccccc2)cc1 | 100* | i | i | i | -0.61 | i
O=C(NCc1ccc2c(c1)OCO2)c1ccc2c(c1)N(Cc1c(F)cccc1Cl)C(=O)CS2 | i | i | i | i | 0.32 | i
C/C(=N\Nc1ncc(Cl)cc1Cl)c1ccccn1 | · | · | · | -7.8* | -2.8 | i
CCSc1ccc2c(c1)N(CCCN1CCN(C)CC1)c1ccccc1S2 | i | i | i | i | · | ·
CCc1noc(C)c1C(=O)OCC(=O)N(C)c1c(N)n(Cc2ccccc2)c(=O)[nH]c1=O | i | i | i | i | -0.94 | i
Cc1noc(C)c1COC(=O)COc1cccc2c1OC(C)(C)C2 | i | i | i | i | -5.5* | i
COc1ccc(OC)c(/C=C/C(=O)c2ccc3c(c2)OCCO3)c1 | i | i | i | i | -0.1 | i
COc1ccc(C(=O)C2CCCN(C(=O)c3ccc4cc[nH]c4c3)C2)c(C)c1 (stereo not drawn) | i | i | i | -13* | -0.42 | i
CC1CCCN(C(=O)c2ccc(OC3CCN(CCc4ccccc4)CC3)cc2)C1 (stereo not drawn) | i | i | i | i | -4.5* | i
CCOC(=O)C(Cc1c[nH]c2ccccc12)NC(=O)c1ccccc1Br (stereo not drawn) | i | i | i | i | 0.2 | i
